Measurements reported in publication PMC12136788.
Numbering of substitutions follows the chain as printed. Whole data set: some 5,800 sequences, median “enrichment r” near 0.68, cut for the highest 2% near 11. Only a selection was taken, and the highest values are over-represented in it overall.

T1: UNK ZnF1-6 (called full-length) (human, UniProt Q9C0B0 30-357)
T1 sequence: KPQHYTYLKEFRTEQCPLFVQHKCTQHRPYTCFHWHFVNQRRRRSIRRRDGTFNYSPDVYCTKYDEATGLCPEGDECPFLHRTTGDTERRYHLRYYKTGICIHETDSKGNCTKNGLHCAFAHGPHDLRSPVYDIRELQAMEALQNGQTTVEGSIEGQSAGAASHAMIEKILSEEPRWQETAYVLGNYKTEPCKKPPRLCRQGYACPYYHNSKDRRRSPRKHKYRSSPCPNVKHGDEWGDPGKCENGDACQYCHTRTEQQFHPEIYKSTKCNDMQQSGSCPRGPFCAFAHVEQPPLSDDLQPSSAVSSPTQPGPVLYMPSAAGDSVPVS

B1: chr15:34978960:34979061:-|3pUTR|ENSG00000198146|msi1|FALSE|unique (ssRNA)
RNA: GGGAGUUCUACAGUCCGACGAUCGCCCUCUGUAUCCAUGUACUCUGCAUCUGUGGAUUAAACCAAUUGCAGAUCAAAAAUAUUAGAAAAAAUAAAAAUAAUACAAAUAAAAAUACAGUAUAACAGUUAUUUAAAUAGCAUUUACAACAGAGGAUUGAGCAUCA
B2: chr6:133987709:133987810:+|3pUTR|ENSG00000028839|unk|FALSE|unique (ssRNA)
RNA: GGGAGUUCUACAGUCCGACGAUCAAUAACAAAUAGGAAUUUUUUUUCUUGCAGAUUAGAAAUAAAAACGUGUAUAUAAACUCUAGGGAACCAGACUAGAAGUUUAUAGAUAAAGGAUAAUGUUUUAUGUUGCUAAUUUAAUAUCAACAGAGGAUUGAGCAUCA
B3: chr10:110135209:110135310:+|3pUTR|ENSG00000148700|msi1|FALSE|bound_elsewhere (ssRNA)
RNA: GGGAGUUCUACAGUCCGACGAUCCUCUCUAUUGGAAGAUUUUUUUAAUGUUCUACAUCAUUUAUGUUGUAUUACAAUGUAUGUAGAAAUAGUAACCUGUGAACUAUGCUUUUCCAUAACUUUUUAAAAAUAUAUAUAUCUAAACAACAGAGGAUUGAGCAUCA
B4: chr10:95311796:95311897:-|3pUTR|ENSG00000095637|unk|FALSE|unique (ssRNA)
RNA: GGGAGUUCUACAGUCCGACGAUCCAGACAUAGAUUUUUCUGUUCAUUUAUUUUUCUUCAUUGCAGUGGAUUGAUUUGAUAAAUAGAUGUGUUGAAUUACUACAUUUGCUGUACAUAUUAUUUAAUAAACUUUAUUCAGAAUUGCAACAGAGGAUUGAGCAUCA
B5: chr9:72354534:72354635:-|3pUTR|ENSG00000107372|msi1|FALSE|unique (ssRNA)
RNA: GGGAGUUCUACAGUCCGACGAUCGUCCUAGUUUUUACUUUUAUUCUUAAAGCAUUCAGUUUUGCUUUCAAUUUUAUGUACCUUAGUUCUGAGUUAGACCUGCAGAUGUGUACAGAUAGUUCAUAUUUAUGUAUUGCACAUAAUCAACAGAGGAUUGAGCAUCA
B6: chr14:53043751:53043854:-|3pUTR|ENSG00000100523|unk|FALSE|unique (ssRNA)
RNA: GGGAGUUCUACAGUCCGACGAUCACUUAGAUUAAAUCUUGCUUUAUUUUUACUUUAAAAUUAGUCUUGCUAAGGCCUUAUGUUAGUUCAUACUUUCUUUUCAACAGUAAUCUUGUUUAUAAUCCAGUGUUUCUGUGUUUUAGGCAACAGAGGAUUGAGCAUCA
B7: chr6:142752714:142752806:-|3pUTR|ENSG00000010818|msi1_unk|total|mutant (ssRNA)
RNA: GGGAGUUCUACAGUCCGACGAUCUUUUCUUUACUUUGCUUAUAUUCUUAUAAGCAUUUUUCCGCAGUAAUUUGUACAUAUUUCCGAAUUUGUGUAUCUGCUUUGUAAUAAAUGUAAUUUCUUUCCUUUUUUGGACACUUGGAUCAACAGAGGAUUGAGCAUCA
B8: chr5:72209348:72209524:+|3pUTR|ENSG00000131711|msi1_unk|FALSE|overlapping (ssRNA)
RNA: GGGAGUUCUACAGUCCGACGAUCUUAUGUCUUAUAAUCCUGCAUCACUUCUAUCCUAUCCAGUCAUAUCUAAUGUAGAAAAUUAGUUUCCAGUGAAAGUAAUAUGUAGUGCUUUUAUGAUAUUUGUGUGCAAUAUCCCCUCUUCAACAGAGGAUUGAGCAUCA
B9: chr21:34788506:34788607:-|3pUTR|ENSG00000159216|msi1|FALSE|unique (ssRNA)
RNA: GGGAGUUCUACAGUCCGACGAUCUUGUUAAUGCCUAUAACUUUUUUUCAAUUUUUUUGUGUGUGUUUCUAAGGACUUUUUCUUAGGUUUGCUAAAUACUGUAGGGAAAAAAAUGCUUCUUUCUACUUUGUUUAUUUUAGACUUCAACAGAGGAUUGAGCAUCA
B10: chr9:123379744:123379845:-|3pUTR|ENSG00000119522|msi1|total|mutant (ssRNA)
RNA: GGGAGUUCUACAGUCCGACGAUCGUGUUUCAGCACCGAUUCCAGUUUCGCACCCUGGGCAGACCCCCAGGCCCCAUCCGGGACCGGGCAGAGGAGGUGCUGGCGGCCCCAGGGAAGGAGGGUGUGUACCCCAAGGCCCCCUGGCAACAGAGGAUUGAGCAUCA
B11: chr3:98797553:98797658:-|3pUTR|ENSG00000057019|msi1|total|mutant (ssRNA)
RNA: GGGAGUUCUACAGUCCGACGAUCAUUUCAUUCAUUGAAGAAUCAAUACAUAUUUUGUUUCAAAAUGUUUGAAACAAAAGACACCGAUGGCCGACUUUUAUUAAAACAUAUAUGGAUGUGGAAAGCACAUAUAUUAAUGCAGUCCAACAGAGGAUUGAGCAUCA
B12: chr15:52550718:52550819:-|3pUTR|ENSG00000128989|msi1|FALSE|unique (ssRNA)
RNA: GGGAGUUCUACAGUCCGACGAUCUUUAUAUAAACUUUUUAAAUGUAGAAACUUUUUACUUCCACACUCAGUUUUGGAGACCCUAGAAUAAAAGGCUUCAAUACUCUGCAUUCCAUGCCCUCUGCCACCUGCUUUUUUUUCCCCCAACAGAGGAUUGAGCAUCA
B13: chrX:100674576:100674677:+|3pUTR|ENSG00000102359|msi1|FALSE|bound_elsewhere (ssRNA)
RNA: GGGAGUUCUACAGUCCGACGAUCUUGCAAUCCACACCAAAUCAAUCUUUGAAAACAUUCCUCCAUUCGGUUCAUACAUACAGUAGAAACCACUGUGGCUGCCCUUAAUCCAGUGUGCUUAUAGGAAAUCAGUUAGCAGCUGACCAACAGAGGAUUGAGCAUCA
B14: chr7:7607225:7607326:+|3pUTR|ENSG00000164654|msi1|total|mutant (ssRNA)
RNA: GGGAGUUCUACAGUCCGACGAUCUUUGAGUGAUUUUGAUAUGCUUCACAGAGACAAAUGCUGCCAAAAUAAACAUCGAAGUACCGACAUGAGUUCUGUUCAGCAGGUUGAAAAGUCUGAUUCCGAAAAACUUUCUAAGUUUUGCAACAGAGGAUUGAGCAUCA
B15: chr3:129431351:129431457:-|3pUTR|ENSG00000129071|unk|FALSE|unique (ssRNA)
RNA: GGGAGUUCUACAGUCCGACGAUCACUUCAAAAAAGCUUAAUUAAGUACAACCAACCACCUUUCCAGCCAUAGAGAUUUUAAUUAGCCCAACUAGAAGCCUAGUGUGUGUGCUUUCUUAAUGUGUGUGCCAAUGGUGGAUCUUUCAACAGAGGAUUGAGCAUCA
B16: chr14:44928120:44928223:-|3pUTR|ENSG00000179454|unk|FALSE|unique (ssRNA)
RNA: GGGAGUUCUACAGUCCGACGAUCUAGUACAGCAGGCCUCCCAGUGCUGAUGUAAAUAUUUGAGCAGUGUUUAGUACCAUUCUUAGUGCAUAUUAAUUUUUUUAUAUAUCCUUAUAAUUUUAGUUUUUUAAGAUCUUUGCUUUUCAACAGAGGAUUGAGCAUCA
B17: chr5:154817497:154817598:+|3pUTR|ENSG00000155506|msi1_unk|FALSE|overlapping (ssRNA)
RNA: GGGAGUUCUACAGUCCGACGAUCUUAUUGAGAGUAUCUGCUUUCCAGGCUGAAGUGAUUCAUUCAUUAUUCUAGUCCUGCUUUAGUCCUUUGUAAUUUGUGGUAAUUAUGCUUUUCUUUUUAAUACAAAAAAAUGUAUAAAAACAACAGAGGAUUGAGCAUCA
B18: chr14:44928120:44928223:-|3pUTR|ENSG00000179454|unk|total|mutant (ssRNA)
RNA: B16 RNA with U24C, A25C, U71C, A72C, U83C, A84C, U120C, A121C
B19: chr12:54238554:54238587:-|3pUTR|ENSG00000094916|msi1_unk|FALSE|overlapping (ssRNA)
RNA: GGGAGUUCUACAGUCCGACGAUCGGGAGCACCCAUUUUAAACCUGGAGAGAACCAUGAUGUUUUCUUCUUCAAAUAACAAUCUAGUUUUUUUUCCCCCAGUACUAAAAUUGUAUUGUCUUUCAGACAAUAUAAUUUUUAUUUACAACAGAGGAUUGAGCAUCA
B20: chr10:73916565:73916770:+|3pUTR|ENSG00000122861|msi1|total|mutant (ssRNA)
RNA: GGGAGUUCUACAGUCCGACGAUCCUGGUUGUCAUUUUUGCAGCCGAGUCAUCUCCAUCAGCUGUAAGAAGAGACUGGGAAGACCGGCUCUGCACAGAUGGAUUUGCCUGUGCCACCCACCAGGGCGAACGACAACCGCUUUACCAACAGAGGAUUGAGCAUCA
B21: chr10:72012227:72012328:+|3pUTR|ENSG00000122863|msi1|total|mutant (ssRNA)
RNA: GGGAGUUCUACAGUCCGACGAUCCAAUGGAAGGAGCUUCAGCAGGAGGUCCUUCCCAGAAGGUUGAUUCUUGGCCUGGGUGGCCGAGGAGAUAUCCUGACCCUAAAGUCUUCCAGCCCCGGGUCAUCCUCUCCUAUACCCGGGCAACAGAGGAUUGAGCAUCA
B22: chr1:18907414:18907603:-|3pUTR|ENSG00000169991|msi1|total|mutant (ssRNA)
RNA: GGGAGUUCUACAGUCCGACGAUCCCUUGAUUUCCCUGAUAACUUGAUGUUCUUCCCUCCCUCGCCAGCCAACAACCGAGGCUCCGAGAUCUGUAAUUUCUCUGUGAGAAAGUCUGAAGGGGCCAGGCCUGGUCUCUGCUCCCUCAACAGAGGAUUGAGCAUCA
B23: chr1:42176760:42176861:-|3pUTR|ENSG00000198815|msi1|total|mutant (ssRNA)
RNA: GGGAGUUCUACAGUCCGACGAUCGUCGCUCAGAUGUCCUUUGAAGUGGGAGGGAAUCAAUCCGGGGAUAAUUUCAAAUGGAACCGAGUAUUUUGAUAUUGUUCAUUCAGAGGGUGAUGUGUACAUAUCUAUAUUGUAUAUAUGCAACAGAGGAUUGAGCAUCA

What follows are binders tested against T1, UNK ZnF1-6 (called full-length) (assay: nsRBNS (natural sequence RNA bind-n-seq); RBNS binding buffer (assumed for nsRBNS): 25 mM Tris pH 7.5, 150 mM KCl, 3 mM MgCl2, 0.01% Triton X-100, 500 ug/ml BSA, 20 U/ml SUPERase-In, 4 C; UNK is unkempt and MSI1 is Musashi-1; names of the RNAs are library labels; protein concentration not given here; high values mean tight binding).
Work on B1 yielded a binding signal of 22.2 enrichment R.
B2 showed a binding signal of 2.44 enrichment R.
B3 gave a binding signal of 7.46 enrichment R.
B4 showed a binding signal of 2.42 enrichment R.
B5 showed a binding signal of 37.4 enrichment R.
B6 showed a binding signal of 15 enrichment R.
B7 gave a binding signal of 0.576 enrichment R.
With B8 the binding signal was 1.93 enrichment R.
For B9, the binding signal was 2.15 enrichment R.
Binder B10 has a binding signal of 0.59 enrichment R.
In the case of B11, the binding signal is reported as 0.53 enrichment R.
For B12, the binding signal was 3.77 enrichment R.
For B13, the binding signal was 0.532 enrichment R.
For B14, the binding signal was 0.348 enrichment R.
Work on B15 yielded a binding signal of 5.99 enrichment R.
For B16, the binding signal was 213 enrichment R.
In the case of B17, the binding signal is reported as 1.93 enrichment R.
With B18 the binding signal was 7.31 enrichment R.
B19 showed a binding signal of 9 enrichment R.
In the case of B20, the binding signal is reported as 0.561 enrichment R.
Work on B21 yielded a binding signal of 0.492 enrichment R.
Binder B22 has a binding signal of 0.733 enrichment R.
For B23, the binding signal was 1.09 enrichment R.
